Potency and outcome data for nine compounds are collected here from PubChem BioAssay (Tox21).

Molecules are shown by their SMILES. Several values for one entry are separate records, joined by “and”; a condition that tells them apart may be missing. Equal values may be shown once. Records with an inconclusive call do not appear. Activity calls are given as the source filed them. Unless noted, calls come from the whole dose curve; as a rule, active = well fitted curve in the direction sought with a large enough effect in the repeat runs; inconclusive = weak or mixed curves; inactive = no such curve, though single readings can be large; an effect the other way counts as inactive or inconclusive.

A short description of assay [1]: qHTS assay to identify small molecule agonists of the vitamin D receptor (VDR) signaling pathway - cell viability counter screen (AID 743224). Note: series mostly up to about 63 µM; nearly all actives have a fitted effect of over 50% in size. In outline:
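Cells: VDR-bla, 2,000/well, settled 4 h. Treatment: compounds in DMSO, 16 h, 37C/5% CO2. Readout: CellTiter-Glo luminescence after 30 min RT.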
In general terms: In qHTS, concentration-response curves come from the screen itself.

A short description of assay [2]: qHTS assay to identify small molecule antagonists of the vitamin D receptor (VDR) signaling pathway - cell viability counter screen (AID 743225). Note: nearly all actives have a fitted effect of over 50% in size. In outline:
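HEK293T VDR-bla; cpd + 1a,25-(OH)2D3 3 nM final, 16 h 37C/5% CO2; B/G FRET substrate 2 h RT; then CellTiter-Glo 30 min RT, luminescence.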

Assay [3] in a line: qHTS assay to identify small molecule agonists of the NFkB signaling pathway (AID 1159509; active = well fitted curve in the direction sought with a large enough effect in the signal ratio in the repeat runs, not every such curve was filed as active; the % refers to the signal ratio; note: series mostly up to about 61 µM). In short, it runs like this:
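Readout: FRET fluorescence, 405 nm excitation, 460/530 nm emission; beta-lactamase expression disrupts FRET. Cells: ME-180 stably carrying NF-kB-driven bla reporter. Compound exposure 5 hr, 37 C, 5% CO2.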

Assay [4] can be described thus: qHTS assay to identify small molecule agonists of the NFkB signaling pathway - cell viability counter screen (AID 1159515; calls by dose curve; note: series mostly up to about 61 µM; nearly all actives have a fitted effect of over 55% in size). In outline: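 Cells are seeded (2,000 NFkB-bla ME-180 per well), rested overnight, and dosed with DMSO-dissolved compounds for 5 hr at 37 C. Viability is then read by CellTiter-Glo luminescence after 30 min at room temperature.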
Assay [5] is described as follows: qHTS assay to identify small molecule agonists of the endoplasmic reticulum stress response signaling pathway - cell viability counter screen (AID 1159517; calls by dose curve;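 note: HeLa cells carrying an ER stress response element beta-lactamase reporter; series mostly up to about 61 µM; nearly all actives have a fitted effect of over 50% in size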). In short, it runs like this: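 After overnight attachment, ESRE-bla HeLa cells were treated with Tox21 library compounds for 5 hr. CellTiter-Glo luminescence, read 30 min post-addition at room temperature, reported viability.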

Assay [6] in a line: qHTS assay to identify small molecule antagonists of the retinoid-related orphan receptor gamma (ROR-gamma) signaling pathway - cell viability counter screen (AID 1159520). Note: nearly all actives have a fitted effect of over 50% in size. In short, it runs like this: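 Cytotoxicity was read from cellular ATP (CellTiter-Glo luminescence) after 16 hr at 37 C with 1 uM doxycycline induction. The inducer was added 2 hr after compound transfer to Tet-on ROR gamma CHO cells.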

Assay [7] is described as follows: qHTS assay to identify small molecule agonists of the AP-1 signaling pathway (AID 1159526; calls by dose curve).
For assay [8], the target named is Retinoic acid receptor RXR-alpha (Homo sapiens) (UniProt P19793). Kind of assay: qHTS assay to identify small molecule agonists of the RXR signaling pathway (AID 1159527; calls by dose curve; note: nearly all actives have a fitted effect of over 35% in size). In short, it runs like this: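 Cells plated at 2,000/well, rested 5 hr at 37 C, pin-dosed with DMSO compound solutions, incubated 16 hr, then loaded with B/G FRET substrate for 2 hr at RT before dual-emission fluorescence reading.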
Retinoic acid receptor RXR-alpha (Homo sapiens), sequence (P19793 whole entry, looked up): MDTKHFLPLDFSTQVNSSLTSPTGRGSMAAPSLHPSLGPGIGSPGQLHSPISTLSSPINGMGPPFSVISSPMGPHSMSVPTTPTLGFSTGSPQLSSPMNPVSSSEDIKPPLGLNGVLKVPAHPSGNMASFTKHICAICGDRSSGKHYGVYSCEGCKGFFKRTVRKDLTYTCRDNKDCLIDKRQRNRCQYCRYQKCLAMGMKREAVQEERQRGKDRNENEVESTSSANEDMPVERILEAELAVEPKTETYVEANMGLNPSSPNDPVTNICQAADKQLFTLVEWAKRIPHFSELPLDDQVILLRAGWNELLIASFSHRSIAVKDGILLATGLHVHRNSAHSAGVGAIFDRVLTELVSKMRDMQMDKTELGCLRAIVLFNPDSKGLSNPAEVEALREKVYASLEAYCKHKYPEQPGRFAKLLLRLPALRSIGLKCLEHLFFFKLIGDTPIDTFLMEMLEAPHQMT

Assay [9] in a line: qHTS assay to identify small molecule agonists of the RXR signaling pathway - cell viability counter screen (AID 1159529). Note: nearly all actives have a fitted effect of over 50% in size. Note: potency is the fitted concentration of half-maximal effect. In short, it runs like this: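 Steps: seed RXR-alpha-UAS-bla HEK 293T cells in assay medium containing 2% charcoal-stripped FBS; incubate 5 hr; add compounds in DMSO; incubate 16 hr at 37 C; after the bla read, add CellTiter-Glo and read luminescence at 30 min.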

Assay [10] is described as follows: qHTS assay to identify small molecule antagonists of the retinoid acid receptor (RAR) signaling pathway - cell viability counter screen (AID 1159551). Note: nearly all actives have a fitted effect of over 35% in size. In outline: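 Cells (C3RL4) are plated, incubated overnight, dosed with compound in DMSO, then given retinol at 1 uM final. After 6 h at 37 C, CellTiter-Glo is added and luminescence read following 30 min at room temperature.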

A short description of assay [11]: qHTS assay to identify small molecule agonists of the AP-1 signaling pathway - cell viability counter screen (AID 1159525; calls by dose curve; note: nearly all actives have a fitted effect of over 55% in size). In short, it runs like this:
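Intracellular ATP by Cell Titer Glo luminescence (30 min, RT) in the same ME-180 AP-1-bla wells after the 5 h compound exposure at 37 °C. Normalised to tetra n-octyl ammonium bromide and DMSO controls.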

For assay [12], the target named is Nuclear receptor ROR-gamma (Homo sapiens) (UniProt P51449). Kind of assay: qHTS assay to identify small molecule antagonists of the retinoid-related orphan receptor gamma (ROR-gamma) signaling pathway (AID 1159521; note: nearly all actives have a fitted effect of over 50% in size; note: potency is the fitted concentration of half-maximal effect). In short, it runs like this:
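Cells were plated, rested 4 h at 37 C, exposed to compounds for 2 h, then given 1 uM final doxycycline hyclate to induce RORγ expression. After 16 h, ONE-Glo luminescence from the ROR response element reporter was measured.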

Assay [13] can be described thus: qHTS assay to identify small molecule antagonists of the retinoic acid receptor (RAR) signaling pathway (AID 1159552; note: nearly all actives have a fitted effect of over 50% in size). In outline:
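Retinol at 1 uM final stimulated RARE-luciferase expression in C3RL4 cells exposed to test compounds for 6 hr at 37 C. Reduced luminescence, read 30 min after detection reagent, indicated pathway antagonism.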

A short description of assay [14]: qHTS assay to identify small molecule agonists of the retinoic acid receptor (RAR) signaling pathway (AID 1159553). Note: potency is the fitted concentration of half-maximal effect. In outline:
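Seed C3RL4 reporter cells at 1,000 per well and incubate overnight at 37 C. Add compounds in DMSO, incubate 6 hr. Add luciferase reagent, wait 30 min at room temperature, read luminescence.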

Assay [15] is described as follows: qHTS assay to identify small molecule antagonists of the estrogen related receptor (ERR) signaling pathway - cell viability counter screen (AID 1224818). Note: series mostly up to about 46 µM. In short, it runs like this:
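ERR cells, 2,000/well; 6 h settle at 37 C/5% CO2; compound pin transfer (DMSO); 17.5 h at 37 C; CellTiter-Fluor, 30 min, fluorescence read.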

The nature of assay [16]: qHTS assay to identify small molecule antagonists of the estrogen related receptor signaling pathway with the pleiotropic PPARgamma coactivator (PGC) cell viability counter screen (AID 1224822;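 note: series mostly up to about 46 µM; viability read after 17.5 h compound exposure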). In short, it runs like this:
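Multiplexed viability counter screen run in PGC/ERR cells treated with compounds for 17.5 h at 37 C; live-cell protease signal measured by CellTiter-Fluor fluorescence.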

Assay [17] can be described thus: qHTS assay to identify small molecule agonists of the endoplasmic reticulum stress response signaling pathway (AID 1159516; active = well fitted activation curve with a large enough effect in the signal ratio in the repeat runs, not every such curve was filed as active; the % refers to the signal ratio). In outline: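 Cells are seeded at 1,500 per well and incubated overnight. Compounds in DMSO are added for 5 hr at 37 C, then beta-lactamase FRET substrate for 2 hr at room temperature, and fluorescence at 460 and 530 nm is measured.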
Assay [18] is described as follows: qHTS assay to identify small molecule antagonists of the estrogen related receptor (ERR) signaling pathway (AID 1224819). In outline:
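qHTS in ERR cells, 2,000/well, 1536 format. Cpd (DMSO) added after 6 h settle, 18 h 37 C. One-Glo luminescence, 30 min RT.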

Assay [19] in a line: qHTS assay to identify small molecule agonists of the estrogen related receptor (ERR) signaling pathway (AID 1224820). Note: potency is the fitted concentration of half-maximal effect. In short, it runs like this: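 Luminescence readout (One-Glo, 30 min RT) from NTP-supplied ERR cell line exposed to compounds for 18 h at 37 C. Cells seeded 2,000 per well and pre-incubated 6 h before pin-tool compound transfer.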
Assay [20] concerns estrogen-related receptor alpha (ERRalpha) with PGC-1alpha coactivator, human. Kind of assay: qHTS assay to identify small molecule antagonists of the estrogen related receptor signaling pathway with the pleiotropic PPARgamma coactivator (PGC) (AID 1224821; calls by dose curve). In short, it runs like this: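 PGC/ERR reporter cells; 6 h pre-incubation 37 C/5% CO2; pin-tool compound in DMSO, 18 h 37 C; One-Glo added, 30 min RT; luminescence read. qHTS antagonist mode.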

In the case of `CS(=O)(=O)c1ccc([C@@H](O)[C@@H](CO)NC(=O)C(Cl)Cl)cc1`, the Potency result in [1], in assay [2], in [5], in assay [6], in assay [7] and in assay [8] was “inactive” throughout. Further, the Potency entry in assay [9] and in [10] was “inactive” throughout. Also, the result in [3] and in [4] was inactive.

In the case of `CCCCC(CC)COC(=O)CCCCCCCC(=O)OCC(CC)CCCC` (stereo unspecified), the Potency entry in assay [1], in assay [2], in assay [5], in assay [6], in assay [11] and in [7] was “inactive” each time. Further, the Potency entry in assay [8], in [9] and in assay [10] was “inactive” in each case. The outcome in assay [3] and in assay [4] was inactive.

For the compound `NCc1cccc(CN)c1`, the Potency entry in [1], in assay [2], in assay [5], in [6], in assay [12] and in assay [11] was “inactive” in each case. Also, the Potency entry in assay [7], in assay [8], in assay [9], in assay [10], in [13] and in assay [14] was “inactive” throughout. In addition, the result in assay [3] was inactive.

In the case of `CC(C)NCC(O)COc1cccc2ccccc12` (stereo unspecified), the Potency result in [1], in assay [2], in assay [5], in assay [6], in assay [12] and in assay [11] was “inactive” each time. Also, the Potency entry in assay [8], in [9], in [10], in assay [13] and in assay [14] was “inactive” in each case. Besides, the compound was called inactive in [3], in [4], in assay [15] and in assay [16].

Regarding `Cn1c([N+](=O)[O-])cnc1COC(N)=O`, the Potency result in assay [1], in [2], in [5], in assay [6], in assay [12] and in assay [11] was “inactive” each time. The Potency result in assay [7], in assay [8], in assay [9], in [10], in assay [13] and in [14] was “inactive” each time. Further, the outcome in [3] was inactive.

For `CC(C)(C)C1CCC(O)CC1` (stereo unspecified), the Potency result in [1], in [2], in assay [5], in assay [6], in assay [12] and in assay [11] was “inactive” each time. The Potency entry in [7], in [8], in [9], in assay [10], in assay [13] and in [14] was “inactive” each time. Besides, in assay [3], the call was inactive.

In the case of `Oc1c(Cl)cc(Cl)c(Cl)c1Cl`, the Potency result in assay [1], in [5], in [6], in assay [11], in assay [7] and in [8] was “inactive” each time. Further, the Potency result in [10], in assay [13] and in assay [14] was “inactive” throughout. Besides, the compound was classed as inactive in assay [4] and in assay [17]. Moreover, the Potency is 53.3 µM (active) and 61.1 µM (active) in assay [12]; 15.2 µM (active) and 13.8 µM (active) in assay [9].

Turning to `Nc1cc(-c2ccncc2)c[nH]c1=O`, the Potency result in [1], in assay [2], in assay [5], in assay [6], in assay [12] and in assay [11] was “inactive” in each case. The Potency entry in assay [7], in assay [8], in assay [9], in [10], in [13] and in assay [14] was “inactive” each time. The result in assay [3] and in assay [4] was inactive.

Take `O=c1c(-c2ccc(O)cc2)coc2cc(O)ccc12`: the Potency result in assay [1], in assay [2], in assay [5], in assay [6], in assay [12] and in [11] was “inactive” each time. For the same compound, the Potency result in assay [7], in [8], in assay [9], in assay [10], in [13] and in assay [18] was “inactive” throughout. Further, in assay [20], the Potency entry was “inactive”. The compound was classed as inactive in [3], in assay [17], in assay [15] and in assay [16]. In addition, the Potency is 2.41 µM (active) and 12.2 µM (active) in [14]; 15.5 µM (active) in assay [19].
